The record followed here is PubChem BioAssay (NCATS).

Assay [1] in a line: Primary qHTS for inhibitors of SARS-S pseudo-typed particle cell entry (AID 1479145). Further: nearly all actives have a fitted effect of over 45% in size. On activity change, negative = inhibition: on the % scale 0 is the no-effect control and ±100 the full control effect. As to conditions: outcome: dose series up to 57.1 µM unless noted. A general note: qHTS replaces the single test concentration by a dilution series.
A short description of assay [2]: Primary qHTS for Huh7 cytotoxicity: counterscreen for inhibitors of MERS-S pseudotyped particle cell entry (AID 1479147). On activity change, negative = cytotoxicity: on the % scale 0 is the no-effect control and ±100 the full control effect. As to conditions: outcome: dose series up to 57.1 µM unless noted.
Assay [3] is described as follows: Primary qHTS for inhibitors of MERS-S pseudo-typed particle cell entry (AID 1479149). Further: nearly all actives have a fitted effect of over 60% in size. As to conditions: outcome: dose series up to 57.1 µM unless noted.
A short description of assay [4]: Primary qHTS for Vero E6 cytotoxicity: counterscreen for inhibitors of SARS-S pseudo-typed particle cell entry (AID 1479150). On activity change, negative = cytotoxicity: on the % scale 0 is the no-effect control and ±100 the full control effect. Conditions: outcome: dose series up to 57.1 µM unless noted.
Assay [5] is described as follows: Cytotoxicity counterscreen for inhibitors of SARS-CoV-2 cell entry (AID 1645845). Further: nearly all actives have a fitted effect of over 50% in size. On activity change, negative = cytotoxicity: on the % scale 0 is the no-effect control and ±100 the full control effect. Conditions: outcome: dose series up to 57.1 µM unless noted. Put shortly:
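Counterscreen run in the same HEK293-ACE2 line as the pseudotyped-particle entry assay, without particles. Viability after 48 h at 37 C was read as ATP luminescence, scaled between cell-containing and cell-free wells.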
In general terms: Counterscreens check selectivity or assay interference.

The nature of assay [6]: Primary qHTS to identify inhibitors of SARS-CoV-2 cell entry (AID 1645846). Further: nearly all actives have a fitted effect of over 45% in size. As to conditions: SARS-CoV-2 pseudovirus cell entry assay, luminescence; activity change, negative = inhibition: at 57.1 µM (top of the series) unless noted. Summed up:
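Luminescence readout (Bright-Glo luciferase) 48 h after pseudoparticle addition. HEK293-ACE2 cells, 1500/well; compound pre-incubation 1 h; Normalized to spike PP and bald PP.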

For assay [7], the target named is Glutathione peroxidase 1 (Homo sapiens) (UniProt P07203). In words: Primary qHTS Assay for Inhibitors of Recombinant Selenoprotein Glutathione Peroxidase 1 (GPX1) (AID 1845191; active means well fitted inhibition curve with a large enough effect; further: nearly all actives have a fitted effect of over 65% in size). Put shortly: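 GR-coupled readout: NADPH consumption tracked by fluorescence, ex 340/em 450 nm, at t=0 and after 15 min at RT. Final mix 10 nM GPX1, 1 mM GSH, 0.5 mM CHP, 0.5 mM NADPH, 100 nM GR, 0.01% BSA, following 30 min enzyme–compound preincubation.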

Assay [8] addresses Phospholipid hydroperoxide glutathione peroxidase GPX4 (Homo sapiens) (UniProt P36969). In words: Primary qHTS Assay for Inhibitors of Recombinant Selenoprotein Glutathione Peroxidase 4 (GPX4) (AID 1845192; active means well fitted inhibition curve with a large enough effect; further: nearly all actives have a fitted effect of over 65% in size). Summed up:
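Steps: GPX4 plus compound, 30 min RT; add GR/GSH/NADPH master mix; start with cumene hydroperoxide; read 340/450 nm fluorescence at 0 and 15 min. Finals were 200 nM GPX4, 1 mM GSH, 0.5 mM CHP, 0.5 mM NADPH, 100 nM GR.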

Results filed as inconclusive are left out. Calls of active or inactive are those of the source. Unless noted, the call rests on the fitted dose curve.

Sequence of Glutathione peroxidase 1 (Homo sapiens) (P07203 whole entry, looked up): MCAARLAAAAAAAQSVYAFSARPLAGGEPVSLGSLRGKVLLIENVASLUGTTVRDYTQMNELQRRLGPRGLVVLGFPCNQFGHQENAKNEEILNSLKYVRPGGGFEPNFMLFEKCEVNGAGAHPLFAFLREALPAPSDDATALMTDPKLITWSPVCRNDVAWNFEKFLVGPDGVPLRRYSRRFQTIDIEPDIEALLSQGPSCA
Sequence of Phospholipid hydroperoxide glutathione peroxidase GPX4 (Homo sapiens) (P36969 whole entry, looked up): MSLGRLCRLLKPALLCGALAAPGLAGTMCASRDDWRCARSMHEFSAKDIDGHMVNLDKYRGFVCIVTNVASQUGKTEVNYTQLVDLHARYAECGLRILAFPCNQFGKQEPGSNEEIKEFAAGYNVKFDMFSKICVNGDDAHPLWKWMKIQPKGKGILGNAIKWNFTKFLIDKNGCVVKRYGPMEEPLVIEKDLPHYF

As to `C/C(=C\C(=O)OCCCCCCCCC(=O)O)C[C@@H]1OC[C@H](C[C@@H]2O[C@H]2[C@@H](C)[C@H](C)O)[C@@H](O)[C@H]1O`, the Potency entry in assay [1], in assay [2], in assay [3], in assay [4] and in assay [5] was “inactive” throughout. In addition, the activity change, negative = inhibition in assay [6] was -28.4%.
With `O=C(Cn1cnnn1)N[C@@H]1C(=O)N2C(C(=O)O)=C(CSc3nncs3)CS[C@H]12`, the Potency entry in assay [1], in assay [2], in assay [3], in assay [4] and in assay [5] was “inactive” each time. In addition, the activity change, negative = inhibition in assay [6] is -9.88%.
On to `N#C[C@@H]1CCCN1C(=O)CNC12CC3CC(CC(O)(C3)C1)C2`, for which the Potency entry in assay [1], in assay [2], in assay [3], in assay [4], in assay [5] and in assay [6] was “inactive” in each case.
In the case of `O=C(O)C1=C(CSc2nnnn2CS(=O)(=O)O)CS[C@@H]2[C@@H](NC(=O)[C@H](O)c3ccccc3)C(=O)N12`, the Potency result in assay [1], in assay [2], in assay [3], in assay [4] and in assay [5] was “inactive” each time. Besides, the activity change, negative = inhibition in assay [6] was -22.2%.
Turning to `CC(=O)OCC(=O)[C@@]1(O)[C@H](C)C[C@H]2[C@@H]3C[C@H](F)C4=CC(=O)C=C[C@]4(C)[C@H]3[C@@H](O)C[C@@]21C`, the Potency entry in assay [1], in assay [2], in assay [3], in assay [4] and in assay [5] was “inactive” in each case. The activity change, negative = inhibition in assay [6] was -11.4%.
Take `CCN(CC)CCOC(=O)c1cccnc1`: the Potency result in assay [1], in assay [2], in assay [3], in assay [4] and in assay [5] was “inactive” each time. Also, the activity change, negative = inhibition in assay [6] is -32.2%.
In the case of `N[C@H](Cc1ccccc1)C(=O)O`, the Potency result in assay [1], in assay [2], in assay [3], in assay [4] and in assay [5] was “inactive” throughout. The activity change, negative = inhibition in assay [6] is -27.4% [at 27.1 µM].
Turning to `O[C@@H]1[C@@H](O)[C@@H](O)OC[C@@H]1O`, the Potency entry in assay [1], in assay [2], in assay [3], in assay [4] and in assay [5] was “inactive” each time. Besides, in assay [6], the activity change, negative = inhibition is -10.9% [at 171 µM].
Consider `OC(CN1CCCCC1)c1cc(-c2ccccc2)on1` (stereo not drawn), for which the Potency entry in assay [1], in assay [2], in assay [3], in assay [4] and in assay [5] was “inactive” each time. Further, the activity change, negative = inhibition in assay [6] is -15.3%.
With `CO[C@H]1C[C@@H](O[C@@H]2/C(C)=C/C[C@@H]3C[C@@H](C[C@]4(CC[C@H](C)[C@@H](C5CCCCC5)O4)O3)OC(=O)[C@@H]3C=C(C)/C(=N/O)[C@H]4OC/C(=C\C=C\[C@@H]2C)[C@]43O)O[C@@H](C)[C@H]1O`, the Potency entry in assay [1], in assay [2], in assay [3], in assay [4], in assay [5] and in assay [6] was “inactive” throughout.
Consider `CC1(C)C2CC[C@]3(C)C(C(=O)C=C4[C@@H]5C[C@@](C)(C(=O)O)CC[C@]5(C)CC[C@]43C)[C@@]2(C)CC[C@@H]1O` (stereo partly drawn), for which the Potency result in assay [1], in assay [2], in assay [3], in assay [4] and in assay [5] was “inactive” throughout. For the same compound, the activity change, negative = inhibition in assay [6] is -28.8%.
For `CCNC(=O)CCC/C=C\C[C@@H]1[C@@H](/C=C/[C@@H](O)CCc2ccccc2)[C@H](O)C[C@@H]1O`, the Potency result in assay [1], in assay [2], in assay [3], in assay [4] and in assay [5] was “inactive” each time. In addition, the activity change, negative = inhibition in assay [6] was -19.7%.
On to `CC(=O)[O][Al][O]C(C)=O`, for which the values for the activity change, negative = inhibition in assay [1] and in assay [6] were -39.3% [at 11.4 µM] (inactive) and -37.2% [at 11.3 µM], respectively. Further, the values for the outcome in assay [2], in assay [3] and in assay [5] were “inactive [at 11.4 µM]”, “inactive [at 11.4 µM]” and “inactive [at 11.3 µM]”, respectively. Moreover, the activity change, negative = cytotoxicity in assay [4] was -2.68% [at 11.4 µM] (inactive).
In the case of `CN[C@@H]1[C@H](O[C@H]2[C@H](O[C@@H]3[C@@H](O)[C@H](O)[C@@H](N=C(N)N)[C@H](O)[C@H]3N=C(N)N)O[C@@H](C)[C@]2(O)C=O)O[C@@H](CO)[C@H](O)[C@H]1O`, the values for the activity change, negative = inhibition in assay [1] and in assay [6] were -20.2% [at 11.4 µM] (inactive) and -18.7% [at 11.3 µM], respectively. Moreover, the results for the activity change, negative = cytotoxicity in assay [2] and in assay [4] were -3.3% [at 11.4 µM] (inactive) and -2.76% [at 11.4 µM] (inactive), respectively. Moreover, the outcome in assay [3] is “inactive [at 11.4 µM]”. Moreover, the Potency result in assay [5] and in assay [6] was “inactive” each time.
As to `CCC[C@@H]1CC(=O)N([C@@H](CC)C(N)=O)C1`, the Potency entry in assay [1], in assay [2], in assay [3], in assay [4], in assay [5] and in assay [7] was “inactive” throughout. The Potency entry in assay [8] is “inactive”. The activity change, negative = inhibition in assay [6] was -22.5%.
Take `CNC(C)CC1CCCC1` (stereo not drawn): the Potency result in assay [1], in assay [2], in assay [3], in assay [4], in assay [5] and in assay [6] was “inactive” each time. In addition, the Potency entry in assay [8] is “inactive”.
Turning to `C[C@H]1[C@H](O)[C@@H](C)/C=C/C=C/CC/C=C/C=C/C=C/C=C/C(OC2O[C@H](C)[C@@H](O)[C@H](N)[C@@H]2O)CC2O[C@](O)(CC(O)C(O)CCC(O)CC(O)CC(O)CC(=O)O[C@H]1C)CC(O)C2C(=O)O` (stereo partly drawn), the Potency entry in assay [1], in assay [2], in assay [3], in assay [4], in assay [5] and in assay [7] was “inactive” in each case. Further, in assay [6], the activity change, negative = inhibition is -22.7%.
Consider `O=C(O)c1ccc(NC(=O)[C@H](Cc2ccc(O)cc2)NC(=O)c2ccccc2)cc1`, for which the Potency result in assay [1], in assay [2], in assay [3], in assay [4] and in assay [5] was “inactive” in each case. Besides, the activity change, negative = inhibition in assay [6] was -10.6%.
As for `C[C@H](CCC(=O)O)[C@H]1CC[C@H]2[C@@H]3CC[C@@H]4C[C@H](O)CC[C@]4(C)[C@@H]3C[C@H](O)[C@]12C`, the Potency result in assay [1], in assay [2], in assay [3], in assay [4], in assay [5] and in assay [6] was “inactive” each time.
Regarding `CC(O)C(CO)NC(=O)C1CSSCC(NC(=O)C(N)Cc2ccccc2)C(=O)NC(Cc2ccccc2)C(=O)NC(Cc2c[nH]c3ccccc23)C(=O)NC(CCCCN)C(=O)NC(C(C)O)C(=O)N1` (stereo not drawn), the Potency entry in assay [1], in assay [2], in assay [3], in assay [4] and in assay [5] was “inactive” in each case. Further, the activity change, negative = inhibition in assay [6] was -15.6% [at 27.1 µM].
Take `CC1(C)S[C@@H]2[C@H](N)C(=O)N2[C@@H]1C(=O)O`: the outcome was “inactive [at 5.34 µM]” in assay [1]; “inactive [at 5.34 µM]” in assay [2]; “inactive [at 5.34 µM]” in assay [3]; “inactive [at 5.34 µM]” in assay [4]; “inactive [at 5.25 µM]” in assay [5]; “inactive [at 5.25 µM]” in assay [6]. Moreover, the outcome in assay [8] was “inactive [at 4.52 µM]”. Besides, the activity, negative = inhibition in assay [7] was 1.27% [at 4.49 µM] (inactive).
